From PubChem BioAssay (NCI)
This is part of a sample that, as a whole, favours compounds with a hit. Of some 79,000 tested, about 15% had one in any assay. The source made the active and inactive calls. Cut-off read from the data, not from the text of the source: active = growth inhibition above about 70%; inactive = the rest.

Tests used:
[1] = NCI Yeast Anticancer Drug Screen. Data for the wt2 strain (AID 169);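 note: 0% = growth of vehicle-treated yeast cultures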; conditions: S. cerevisiae wt2 strain growth inhibition, hits give high values
In short: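 Growth of compound-treated yeast is measured and expressed as inhibition relative to vehicle-only controls.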

[2] = NCI Yeast Anticancer Drug Screen. Data for the mlh1 strain (AID 171);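 note: 0% = growth of vehicle-treated control cultures of the same strain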; conditions: S. cerevisiae mlh1 strain growth inhibition, hits give high values
In short: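 Test agents were incubated with yeast bearing a defined DNA damage repair or cell cycle control alteration; values are growth inhibition normalised to vehicle-treated cultures.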

[3] = NCI Yeast Anticancer Drug Screen. Data for the sgs1 strain (AID 173);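 note: 0% = growth of vehicle-only control cultures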; conditions: S. cerevisiae sgs1 mutant, hits give high values
In short: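 Strain with an altered DNA repair or cell cycle pathway exposed to compound. Growth then measured. Value = inhibition versus vehicle control.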

[4] = NCI Yeast Anticancer Drug Screen. Data for the mlh1 rad18 strain (AID 175); conditions: S. cerevisiae mlh1 rad18 strain growth inhibition, hits give high values
In short: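 A repair-deficient yeast strain is exposed to test compound, and growth is scored relative to vehicle-treated controls.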

[5] = NCI Yeast Anticancer Drug Screen. Data for the rad18 strain (AID 177); conditions: S. cerevisiae rad18 mutant growth inhibition, hits give high values
In short: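 DNA-repair-defective yeast; compound treatment; growth inhibition scored against vehicle.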

[6] = NCI Yeast Anticancer Drug Screen. Data for the rad52 strain (AID 147);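 note: 0% = growth of vehicle-treated control cultures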; conditions: S. cerevisiae rad52 mutant growth inhibition, hits give high values
In short: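 Growth of repair-deficient yeast cells was compared between compound-treated and vehicle-treated cultures to give percent inhibition.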

[7] = NCI Yeast Anticancer Drug Screen. Data for the wt1 strain (AID 149);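 note: 0% = growth of vehicle-treated wt1 cultures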; conditions: S. cerevisiae wt1 strain (SPY 50644) growth inhibition, hits give high values
In short: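 The wt1 strain was treated with compounds, and growth was compared with vehicle-treated cultures to give inhibition.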

[8] = NCI Yeast Anticancer Drug Screen. Data for the rad50EPP+ strain (AID 151);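 note: 0% = growth of vehicle-treated control cultures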; conditions: S. cerevisiae rad50 mutant strain, hits give high values
In short: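 Measured: growth inhibition of rad50EPP+ yeast. Reference: vehicle-treated controls. Screen uses strains with defined genetic alterations in DNA damage repair or cell cycle control.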

[9] = NCI Yeast Anticancer Drug Screen. Data for the mgt1 strain (AID 153); conditions: S. cerevisiae mgt1 mutant growth inhibition, hits give high values
In short: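 Compounds were applied to mgt1 mutant yeast, and growth was then compared against vehicle-treated control cultures to give percent inhibition.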

[10] = NCI Yeast Anticancer Drug Screen. Data for the rad50 strain (AID 155);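 note: 0% = growth of vehicle-only cultures of the same strain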; conditions: S. cerevisiae rad50 strain growth inhibition, hits give high values
In short: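 Cells are treated with compound, grown, and their growth is then scored against vehicle-only cultures of the same repair-deficient yeast strain.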

[11] = NCI Yeast Anticancer Drug Screen. Data for the mec2-1 strain (AID 157); conditions: S. cerevisiae mec2-1 strain, hits give high values
In short: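 Compounds were applied to mec2-1 yeast cells. Their growth was then compared with that of vehicle-treated cultures to give growth inhibition.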

[12] = NCI Yeast Anticancer Drug Screen. Data for the rad14 strain (AID 159);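 note: 0% = growth of vehicle-treated control cultures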; conditions: S. cerevisiae rad14 strain growth inhibition, hits give high values
In short: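 Readout: yeast growth inhibition, referenced to vehicle-only cultures. Strain bears a defined alteration in DNA damage repair.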

[13] = NCI Yeast Anticancer Drug Screen. Data for the sgs1 mgt1 strain (AID 161);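 note: 0% = growth of cultures given vehicle only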; conditions: S. cerevisiae sgs1 mgt1 strain, hits give high values
In short: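 Yeast cells carrying a defined DNA-repair defect were exposed to test compounds. Growth inhibition was measured relative to vehicle-treated controls.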

[14] = NCI Yeast Anticancer Drug Screen. Data for the CLN2oe strain (AID 163);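 note: 0% = growth of vehicle-only control cultures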; conditions: S. cerevisiae CLN2oe strain, hits give high values
In short: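 Cells of an engineered yeast line with disturbed cell-cycle regulation are treated with compound. Inhibition of growth is then calculated relative to the vehicle-treated reference.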

[15] = NCI Yeast Anticancer Drug Screen. Data for the cln2 rad14 strain (AID 165);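 note: 0% = growth equal to vehicle treated cultures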; conditions: S. cerevisiae cln2 rad14 strain, hits give high values
In short: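 Strain: cln2 rad14 yeast, altered in cell cycle control and DNA damage repair. Read-out: growth inhibition vs vehicle.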

[16] = NCI Yeast Anticancer Drug Screen. Data for the bub3 strain (AID 167); conditions: S. cerevisiae bub3 mutant strain, hits give high values
In short: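 Part of a panel of yeast mutants defective in DNA damage repair or cell cycle regulation. Each strain is grown with compound, and inhibition is calculated relative to solvent-treated cultures.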

[17] = at 5.0 µM (retest, dose inferred, filed as 0.5)
[18] = at 50.0 µM (retest, dose inferred, filed as 5.0)

Measured: growth inhibition

COc1cc2c(c(OC)c1OC)-c1c(cc3c(c1OC)OCO3)CC(C)C(C)(O)C2OC(=O)c1ccccc1 (stereo unspecified)
active: [1]; at 100.0 µM 93% | [4]; at 50.0 µM 87.8%
inactive: [1]; at 1.2 µM -26% | [1]; at 3.7 µM -28% | [1]; at 11.0 µM -29% | [1]; at 33.0 µM 33% | [2]; at 1.2 µM -13% | [2]; at 3.7 µM -6% | [2]; at 11.0 µM -13% | [2]; at 33.0 µM -9% | [2]; at 100.0 µM 56% | [3]; at 1.2 µM -1% | [3]; at 3.7 µM -9% | [3]; at 11.0 µM 9% | [3]; at 33.0 µM -6% | [3]; at 100.0 µM 69% | [4]; [17] 3% | [4]; [18] 47% | [5]; at 1.2 µM -45% | [5]; at 3.7 µM -37% | [5]; at 11.0 µM -26% | [5]; at 33.0 µM -10% | [5]; at 100.0 µM 46%

O=C1C2CC[C@@H]3C(=O)C(Cl)(Cl)[C@@H]3CCC2C1(Cl)Cl (stereo partly specified)
active: [6]; at 100.0 µM 76% | [10]; [18] 70% | [10]; at 50.0 µM 83.3% | [11]; at 50.0 µM 81.9% | [13]; at 50.0 µM 84.6% | [15]; at 50.0 µM 78.8% | [16]; at 50.0 µM 70.8% | [4]; [18] 88% | [4]; at 50.0 µM 79.2% | [5]; at 3.7 µM 85% | [5]; at 11.0 µM 94% | [5]; at 33.0 µM 95% | [5]; at 100.0 µM 96%
inactive: [6]; at 1.2 µM 12% | [6]; at 3.7 µM 25% | [6]; at 11.0 µM 46% | [6]; at 33.0 µM 69% | [7]; at 1.2 µM 0% | [7]; at 3.7 µM 1% | [7]; at 11.0 µM 2% | [7]; at 33.0 µM 9% | [7]; at 100.0 µM 12% | [8]; at 1.2 µM 8% | [8]; at 3.7 µM 15% | [8]; at 11.0 µM 37% | [8]; at 33.0 µM 56% | [8]; at 100.0 µM 50% | [9]; at 1.2 µM -2% | [9]; at 3.7 µM -1% | [9]; at 11.0 µM 8% | [9]; at 33.0 µM -2% | [9]; at 100.0 µM 4% | [10]; at 1.2 µM 5% | [10]; at 3.7 µM 12% | [10]; [17] 19% | [10]; at 11.0 µM -2% | [10]; at 33.0 µM 33% | [10]; at 100.0 µM 37% | [11]; at 1.2 µM 2% | [11]; at 3.7 µM 6% | [11]; [17] -2% | [11]; at 11.0 µM 11% | [11]; at 33.0 µM 21% | [11]; [18] 49% | [11]; at 100.0 µM 24% | [12]; at 1.2 µM 0% | [12]; at 3.7 µM 3% | [12]; at 11.0 µM 6% | [12]; at 33.0 µM 13% | [12]; at 100.0 µM 22% | [13]; [17] 18% | [13]; [18] 67% | [14]; at 1.2 µM 3% | [14]; at 3.7 µM 0% | [14]; at 11.0 µM 5% | [14]; at 33.0 µM 10% | [14]; at 100.0 µM 20% | [15]; [17] 2% | [15]; [18] 22% | [16]; at 1.2 µM 1% | [16]; at 3.7 µM 2% | [16]; [17] -30% | [16]; at 11.0 µM 12% | [16]; at 33.0 µM 10% | [16]; [18] 10% | [16]; at 100.0 µM 11% | [1]; at 1.2 µM 1% | [1]; at 3.7 µM 3% | [1]; at 11.0 µM 7% | [1]; at 33.0 µM 10% | [1]; at 100.0 µM 14% | [2]; at 1.2 µM 1% | [2]; at 3.7 µM 1% | [2]; at 11.0 µM 4% | [2]; at 33.0 µM 10% | [2]; at 100.0 µM 9% | [3]; at 1.2 µM -21% | [3]; at 3.7 µM 20% | [3]; at 11.0 µM 33% | [3]; at 33.0 µM 51% | [3]; at 100.0 µM 53% | [4]; [17] 31% | [5]; at 1.2 µM 59%
